Binding signal data for 27 sequences are collected here from publication PMC7862700, “An all-to-all approach to the identification of sequence-specific readers for epigenetic DNA modifications on cytosine”.

In one assay the target is T1, ERF (Homo sapiens, UniProt P50548 1-548).
T1 sequence: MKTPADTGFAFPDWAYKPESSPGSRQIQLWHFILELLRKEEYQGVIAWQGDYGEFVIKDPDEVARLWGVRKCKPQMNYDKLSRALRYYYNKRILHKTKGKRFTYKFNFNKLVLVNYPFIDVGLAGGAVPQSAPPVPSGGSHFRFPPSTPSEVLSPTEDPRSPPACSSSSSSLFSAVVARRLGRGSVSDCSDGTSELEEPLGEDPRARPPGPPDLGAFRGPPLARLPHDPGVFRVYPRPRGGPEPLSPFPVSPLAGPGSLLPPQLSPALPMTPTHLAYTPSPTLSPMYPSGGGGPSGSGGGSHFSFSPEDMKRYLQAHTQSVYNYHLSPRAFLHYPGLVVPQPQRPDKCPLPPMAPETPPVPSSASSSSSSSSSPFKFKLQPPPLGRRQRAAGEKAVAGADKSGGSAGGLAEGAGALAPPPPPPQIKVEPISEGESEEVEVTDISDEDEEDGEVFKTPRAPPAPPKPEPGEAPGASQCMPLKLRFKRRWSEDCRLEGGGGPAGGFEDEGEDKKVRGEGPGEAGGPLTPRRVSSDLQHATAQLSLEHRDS
Put plainly: DAPPL (digital affinity profiling via proximity ligation, sequencing); 10 mM Tris-HCl pH 7.5, 50 mM NaCl, 1 mM DTT, 4% glycerol, room temperature, 30 min; GST-TFs on glutathione beads, 16-mer random dsDNA library, 0.1% formaldehyde crosslink after washing; high values mean tight binding. The settings on record: protein: recombinant; tags: N-terminal GST; dsDNA, one strand shown. An outline of the steps: (§1)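 In yeast, human transcription factors were expressed with a GST fusion, then pulled down on glutathione beads and given DNA barcodes. Pooled with a tag-only sample, they were exposed to 200 nmole of a 16-mer random double-stranded DNA library (Tris/NaCl/DTT/glycerol buffer, room temperature, 30 min), washed, crosslinked with 0.1% formaldehyde, proximity-ligated using BsaI/T4 ligase for 1 h at 37 °C, PCR-amplified and read on an Illumina NextSeq500. Each hexamer's frequency of reads for a factor, divided by the matching frequency for the tag-only sample, gives the binding signal.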
As to AGTTTG, the binding signal is 1.01 fold enrichment (6-mer frequency, TF over GST control).
In the case of CGCTGT, the binding signal was 1.12 fold enrichment (6-mer frequency, TF over GST control).
As for GGCGTT, the binding signal was 1.01 fold enrichment (6-mer frequency, TF over GST control).
As to CAGCAC, the binding signal is 1.04 fold enrichment (6-mer frequency, TF over GST control).
For the sequence CGACAG, the binding signal was 1.07 fold enrichment (6-mer frequency, TF over GST control).
Still for that read-out and setting: the same measure for AGCACG: 1.01 fold enrichment (6-mer frequency, TF over GST control); for GTACAG: 1.02 fold enrichment (6-mer frequency, TF over GST control).
As for CCACGT, the binding signal is 1.07 fold enrichment (6-mer frequency, TF over GST control).
The same measure, in the same setting: the same measure for GCGACA: 1.04 fold enrichment (6-mer frequency, TF over GST control).
Still for that read-out and setting: the same measure for TGCAGG: 1.01 fold enrichment (6-mer frequency, TF over GST control).
Take GTTCGT: the binding signal was 1.12 fold enrichment (6-mer frequency, TF over GST control).
On to AGTAGC, for which the binding signal was 1.01 fold enrichment (6-mer frequency, TF over GST control).

A further assay concerns the target T2, ETV3L (Homo sapiens, UniProt Q6ZN32 1-361).
T2 sequence: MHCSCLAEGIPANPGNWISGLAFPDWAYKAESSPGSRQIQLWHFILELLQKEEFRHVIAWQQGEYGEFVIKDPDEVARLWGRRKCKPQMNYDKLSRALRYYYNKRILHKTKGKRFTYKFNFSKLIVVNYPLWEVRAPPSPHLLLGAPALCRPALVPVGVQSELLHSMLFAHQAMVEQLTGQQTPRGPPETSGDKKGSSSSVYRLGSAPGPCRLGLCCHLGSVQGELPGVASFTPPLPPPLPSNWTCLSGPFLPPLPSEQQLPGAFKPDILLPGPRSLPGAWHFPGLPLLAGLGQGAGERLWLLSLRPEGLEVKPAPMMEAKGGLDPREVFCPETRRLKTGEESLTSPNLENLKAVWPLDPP
The description is as above. The settings on record: protein: recombinant; tags: N-terminal GST; dsDNA, one strand shown. In short, it runs like this:
as §1
For the sequence AGGTCC, the binding signal was 1.03 fold enrichment (6-mer frequency, TF over GST control).
As for GGCGTT, the binding signal was 1.09 fold enrichment (6-mer frequency, TF over GST control).
Still for that read-out and setting: the same measure for GGTTAC: 1.01 fold enrichment (6-mer frequency, TF over GST control).
As to CACGGC, the binding signal is 1.07 fold enrichment (6-mer frequency, TF over GST control).
On to CCACGT, for which the binding signal was 1.04 fold enrichment (6-mer frequency, TF over GST control).
On the same count and under the same terms, the same measure for AGCATG: 1.02 fold enrichment (6-mer frequency, TF over GST control).
Still for that read-out and setting: the result for GCGACA reads 1.04 fold enrichment (6-mer frequency, TF over GST control); that for GCCATC, 1.03 fold enrichment (6-mer frequency, TF over GST control).

The target of another assay is T3, ETS2 (Homo sapiens, UniProt P15036 1-469).
T3 sequence: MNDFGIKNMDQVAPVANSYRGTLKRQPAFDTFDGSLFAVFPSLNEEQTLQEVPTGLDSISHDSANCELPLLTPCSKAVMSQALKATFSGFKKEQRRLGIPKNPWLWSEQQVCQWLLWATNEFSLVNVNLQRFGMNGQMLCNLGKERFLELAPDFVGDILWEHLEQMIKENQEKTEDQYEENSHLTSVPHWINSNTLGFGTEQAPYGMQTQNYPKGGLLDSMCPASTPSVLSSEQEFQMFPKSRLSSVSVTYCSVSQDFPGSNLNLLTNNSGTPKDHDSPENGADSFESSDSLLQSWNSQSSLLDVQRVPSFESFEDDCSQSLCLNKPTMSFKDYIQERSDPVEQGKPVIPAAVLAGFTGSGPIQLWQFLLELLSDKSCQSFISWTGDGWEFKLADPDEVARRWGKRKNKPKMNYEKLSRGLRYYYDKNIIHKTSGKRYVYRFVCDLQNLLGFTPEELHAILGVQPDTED
The description is as above. The settings on record: protein: recombinant; tags: N-terminal GST; dsDNA, one strand shown. An outline of the steps: as §1
Regarding CACTGA, the binding signal was 1.04 fold enrichment (6-mer frequency, TF over GST control).
On the same count and under the same terms, the same measure for CAGCAC: 1 fold enrichment (6-mer frequency, TF over GST control).
The same measure, in the same setting: the same measure for CGTCAT: 1.03 fold enrichment (6-mer frequency, TF over GST control); for TGCAGG: 1.02 fold enrichment (6-mer frequency, TF over GST control); for AGTAGC: 1.07 fold enrichment (6-mer frequency, TF over GST control).

In a further assay the target is T4, SPDEF (Homo sapiens, UniProt O95238 1-335).
T4 sequence: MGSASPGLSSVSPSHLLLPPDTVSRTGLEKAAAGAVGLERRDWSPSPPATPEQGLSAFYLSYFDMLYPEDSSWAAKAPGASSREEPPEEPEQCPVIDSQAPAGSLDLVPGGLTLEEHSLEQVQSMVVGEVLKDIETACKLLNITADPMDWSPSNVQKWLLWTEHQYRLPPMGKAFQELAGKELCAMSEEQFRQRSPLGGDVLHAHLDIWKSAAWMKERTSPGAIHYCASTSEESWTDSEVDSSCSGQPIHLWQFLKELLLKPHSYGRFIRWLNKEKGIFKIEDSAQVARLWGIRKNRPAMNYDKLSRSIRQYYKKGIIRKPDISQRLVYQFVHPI
Described as above. The settings on record: protein: recombinant; tags: N-terminal GST; dsDNA, one strand shown. An outline of the steps: as §1
With AGGTCC, the binding signal was 1.24 fold enrichment (6-mer frequency, TF over GST control).
Still for that read-out and setting: the same measure for GATCAC: 1 fold enrichment (6-mer frequency, TF over GST control); for CGGGTT: 1.09 fold enrichment (6-mer frequency, TF over GST control); for CGACAG: 1.01 fold enrichment (6-mer frequency, TF over GST control).
For CACGGC, the binding signal is 1.03 fold enrichment (6-mer frequency, TF over GST control).
Turning to CCACGT, the binding signal is 1.02 fold enrichment (6-mer frequency, TF over GST control).
On the same count and under the same terms, the same measure for GCGACA: 1 fold enrichment (6-mer frequency, TF over GST control).

The next assay has as its target T5, ETV7 (Homo sapiens, UniProt Q9Y603 1-341).
T5 sequence: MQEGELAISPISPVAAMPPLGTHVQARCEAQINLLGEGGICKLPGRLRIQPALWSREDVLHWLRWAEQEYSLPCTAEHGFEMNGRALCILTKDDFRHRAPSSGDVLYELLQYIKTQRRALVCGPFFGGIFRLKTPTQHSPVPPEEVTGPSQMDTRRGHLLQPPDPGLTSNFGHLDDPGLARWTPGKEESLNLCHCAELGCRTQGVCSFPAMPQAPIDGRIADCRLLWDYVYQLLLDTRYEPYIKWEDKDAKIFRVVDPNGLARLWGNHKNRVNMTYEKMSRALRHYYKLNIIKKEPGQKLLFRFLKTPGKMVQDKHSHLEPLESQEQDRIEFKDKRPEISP
Described as above. The settings on record: protein: recombinant; tags: N-terminal GST; dsDNA, one strand shown. An outline of the steps: as §1
With AAGGCC, the binding signal is 1.01 fold enrichment (6-mer frequency, TF over GST control).
As for AGGGAA, the binding signal was 1.06 fold enrichment (6-mer frequency, TF over GST control).
As to CGACAG, the binding signal is 1.08 fold enrichment (6-mer frequency, TF over GST control).
On the same count and under the same terms, the same measure for GTACAG: 1.06 fold enrichment (6-mer frequency, TF over GST control).
On the same count and under the same terms, the result for CCACGT reads 1.06 fold enrichment (6-mer frequency, TF over GST control); that for GTAGTA, 1.01 fold enrichment (6-mer frequency, TF over GST control).
Turning to GCGACA, the binding signal is 1.05 fold enrichment (6-mer frequency, TF over GST control).
Regarding GACATG, the binding signal is 1.03 fold enrichment (6-mer frequency, TF over GST control).

A further assay has as its target T6, ELF5 (Homo sapiens, UniProt Q9UKW6-2 1-255).
T6 sequence: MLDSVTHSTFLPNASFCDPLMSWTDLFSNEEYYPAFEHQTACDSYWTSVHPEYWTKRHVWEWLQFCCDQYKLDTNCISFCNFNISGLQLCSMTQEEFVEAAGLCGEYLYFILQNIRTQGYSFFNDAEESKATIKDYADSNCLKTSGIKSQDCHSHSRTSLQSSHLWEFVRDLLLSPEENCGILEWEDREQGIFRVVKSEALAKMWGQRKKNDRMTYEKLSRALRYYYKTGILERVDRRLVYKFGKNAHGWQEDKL
Described as above. The settings on record: protein: recombinant; tags: N-terminal GST; dsDNA, one strand shown. An outline of the steps: as §1
AGGGAA: the binding signal was 1.24 fold enrichment (6-mer frequency, TF over GST control).
Still for that read-out and setting: the result for CGGGTT reads 1.02 fold enrichment (6-mer frequency, TF over GST control).
The same measure, in the same setting: the result for ATGAGG reads 1.11 fold enrichment (6-mer frequency, TF over GST control).
Consider AGTAGC, for which the binding signal is 1.04 fold enrichment (6-mer frequency, TF over GST control).

Another assay concerns the target T7, ETV3 (Homo sapiens, UniProt P41162-2 1-143).
T7 sequence: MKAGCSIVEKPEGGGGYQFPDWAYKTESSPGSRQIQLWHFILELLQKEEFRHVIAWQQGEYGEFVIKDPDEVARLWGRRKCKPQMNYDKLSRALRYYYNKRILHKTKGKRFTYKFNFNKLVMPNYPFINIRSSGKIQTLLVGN
Described as above. The settings on record: protein: recombinant; tags: N-terminal GST; dsDNA, one strand shown. In short, it runs like this: as §1
Turning to AGGTCC, the binding signal is 1.03 fold enrichment (6-mer frequency, TF over GST control).
GGTTAC: the binding signal is 1.01 fold enrichment (6-mer frequency, TF over GST control).
On the same count and under the same terms, the result for CGCAAT reads 1.01 fold enrichment (6-mer frequency, TF over GST control).
On the same count and under the same terms, the result for ATGAGG reads 1.01 fold enrichment (6-mer frequency, TF over GST control); that for GCGACA, 1.01 fold enrichment (6-mer frequency, TF over GST control); that for AGTAGC, 1.08 fold enrichment (6-mer frequency, TF over GST control).
